From the supplement of paper PMC10127200
Structures can show the parent of a compound that is named as a salt.

Experiments:
Test in all cases: Euclidean distance of Cell Painting phenotypic profile (signed KS, 77 features) to DMSO centroid (dimensionless distance); 5 or 10 uM (library dependent); higher = stronger phenotypic change vs DMSO (phenoactivity)
Settings in all cases: 48 h
786-O = tested on: 786-O
Method in brief: (§1)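 Stained cells were imaged confocally at 20X with 9 fields per well, after 48 h of exposure to library compounds at 10 or 5 uM (set by library; 0.1% DMSO final). The cells were five cancer lines and a healthy fibroblast line. From the images, Harmony extracted 77 features, each expressed as a signed Kolmogorov-Smirnov statistic relative to same-plate vehicle wells. Phenoactivity is measured as Euclidean distance to the median vehicle profile, using plate-position-corrected, correlation-weighted profiles averaged across replicates at the top dose.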

A549 = tested on: A549
Method in brief: as §1

DU145 = tested on: DU145
Method in brief: as §1

FB = tested on: FB
Method in brief: as §1

HEPG2 = tested on: HEPG2
Method in brief: as §1

OVCAR4 = tested on: OVCAR4
Method in brief: as §1

SMILES | Euclidean distance (786-O) | Euclidean distance (A549) | Euclidean distance (DU145) | Euclidean distance (FB) | Euclidean distance (HEPG2) | Euclidean distance (OVCAR4)
Cc1cc(Nc2cc(CN3CCOCC3)c3nc(C)c(Cc4ccc(Cl)cc4F)n3n2)n[nH]1 | 3.25 | 3.37 | 2.63 | 1.71 | 2.95 | 3.19
CC1Oc2cc(cnc2N)-c2c(nn(C)c2C#N)CN(C)C(=O)c2ccc(F)cc21 (stereo not drawn) | 0.876 | 1.02 | 1.34 | 1.55 | 2.11 | 1.26
CCC(=O)OCC(=O)[C@@]1(OC(=O)CC)[C@@H](C)C[C@H]2[C@@H]3CCC4=CC(=O)C=C[C@]4(C)[C@@]3(Cl)[C@@H](O)C[C@@]21C [Beclomethasone dipropionate] | 1.09 | 2.14 | 2.46 | 1.95 | 0.575 | 1.8
CC(C)(C)c1nc(-c2cccc(NS(=O)(=O)c3c(F)cccc3F)c2F)c(-c2ccnc(N)n2)s1 [Dabrafenib Mesylate] | 1.18 | 1.23 | 1.47 | 3.79 | 1.3 | 1.47
CNCCCC12CCC(c3ccccc31)c1ccccc12 [Maprotiline HCl] | 0.958 | 1.1 | 1.11 | 2.09 | 1.53 | 0.98
COc1ccc2cc3[n+](cc2c1OC)CCc1cc2c(cc1-3)OCO2 [Berberine Sulfate] | 1.66 | 2.46 | 1.4 | 2.36 | 1.68 | 2.08
O=C(O)CCCc1ccccc1 [Sodium Phenylbutyrate] | 0.697 | 0.666 | 1.02 | 0.829 | 0.249 | 1.01
C#C[C@]1(O)CC[C@H]2[C@@H]3CCC4=CCCC[C@@H]4[C@H]3C(=C)C[C@@]21CC [Desogestrel] | 0.933 | 0.431 | 0.928 | 0.753 | 0.742 | 0.826
CC1(C)S[C@@H]2[C@H](NC(=O)[C@H](NC(=O)N3CCN(S(C)(=O)=O)C3=O)c3ccccc3)C(=O)N2[C@H]1C(=O)O [Mezlocillin Sodium] | 1.2 | 0.987 | 1.43 | 1.15 | 1.72 | 0.751
CCN(C(=O)c1c(O)c2c(Cl)cccc2n(C)c1=O)c1ccccc1 [Laquinimod] | 0.923 | 0.95 | 0.863 | 0.902 | 0.638 | 1.25
S=P(N1CC1)(N1CC1)N1CC1 [Thiotepa] | 2.52 | 3.76 | 2.03 | 2.35 | 2.68 | 3.07
COc1cc(NC(C)CCCN)c2ncccc2c1 (stereo not drawn) [Primaquine Diphosphate] | 0.845 | 2.02 | 1.16 | 2.24 | 2.3 | 1.51
O=C(O)Cc1cccc(OCCCN(Cc2cccc(C(F)(F)F)c2Cl)CC(c2ccccc2)c2ccccc2)c1 | 1.18 | 0.78 | 0.825 | 1.32 | 0.721 | 0.79
CC(C)Oc1ccc2c(=O)c(-c3ccccc3)coc2c1 [Ipriflavone (Osteofix)] | 1.22 | 1.44 | 1.15 | 1.17 | 0.723 | 2.28
Cc1ccc(/C(=C\CN2CCCC2)c2ccccn2)cc1 [Triprolidine Hydrochloride] | 0.627 | 0.986 | 0.542 | 1.16 | 1.31 | 1.02
CCCC(=O)Nc1ncnc2c1ncn2[C@@H]1O[C@@H]2COP(=O)(O)O[C@H]2[C@H]1OC(=O)CCC [Dibutyryl-cAMP (Bucladesine)] | 1.05 | 0.792 | 0.663 | 0.745 | 0.883 | 1.53
N#CC(=C(/N)Sc1ccccc1N)/C(C#N)=C(\N)Sc1ccccc1N | 1.54 | 1.18 | 0.907 | 1.57 | 1.81 | 1.48
CC(C)(CO)c1cc2cc(NC(=O)C3(c4ccc5c(c4)OC(F)(F)O5)CC3)c(F)cc2n1C[C@@H](O)CO | 1.47 | 1.89 | 1.24 | 2.93 | 0.904 | 2.17
CCN(CC)CC(=O)Nc1c(C)cccc1C [Lidocaine] | 1.65 | 0.785 | 1.51 | 0.913 | 0.435 | 1.11
CN(C)c1cc(CNCC(C)(C)C)c(O)c2c1C[C@H]1C[C@H]3[C@H](N(C)C)C(O)=C(C(N)=O)C(=O)[C@@]3(O)C(O)=C1C2=O [Omadacycline tosylate] | 1.25 | 0.879 | 1.21 | 1.14 | 0.757 | 1.46
OCc1ccc(Cl)cc1Cl [2.4-dichlorobenzyl alcohol] | 0.68 | 0.36 | 1.13 | 0.663 | 0.329 | 1.56
COc1c(N2CCNC(C)C2)c(F)cc2c(=O)c(C(=O)O)cn(C3CC3)c12 (stereo not drawn) [Gatifloxacin] | 0.648 | 0.598 | 0.774 | 0.851 | 0.876 | 1.07
CSCCNc1nc(SCCC(F)(F)F)nc2c1ncn2[C@@H]1O[C@H](COP(=O)(O)OP(=O)(O)C(Cl)(Cl)P(=O)(O)O)[C@@H](O)[C@H]1O [Cangrelor Tetrasodium] | 1.09 | 1.07 | 0.563 | 1.25 | 0.767 | 0.58
NC(=O)NO [Hydroxyurea] | 1.25 | 0.771 | 1.13 | 0.703 | 0.79 | 1.18

SMILES | Euclidean distance (786-O) | Euclidean distance (A549) | Euclidean distance (DU145) | Euclidean distance (FB) | Euclidean distance (HEPG2) | Euclidean distance (OVCAR4)
O=S1(=O)CCN(CN2CCS(=O)(=O)NC2)CN1 [Taurolidine] | 1.32 | 0.797 | 0.913 | 1.04 | 0.654 | 1.46
Nc1ccc(C(=O)Nc2cccc(-c3nc(N4CCOCC4)c4oc5ncccc5c4n3)c2)cn1 | 4.09 | 5.02 | 4.16 | 1.63 | 3.45 | 2.25
OC[C@@H](O)CN1CCN(c2ccccc2)CC1 [Levodropropizine] | 1.23 | 1.05 | 0.896 | 1.17 | 0.732 | 1.12
CS(=O)(=O)Nc1ccc([N+](=O)[O-])cc1Oc1ccccc1 [Nimesulide] | 1.43 | 1.21 | 0.674 | 1.03 | 1.82 | 1.8
NC(=O)N[C@@H](CCC(=O)O)C(=O)O [Carglumic Acid] | 1.22 | 0.653 | 0.949 | 1.06 | 0.389 | 0.68
CCc1cc(/C(C)=N/OCc2ccc(C3CCCCC3)c(C(F)(F)F)c2)ccc1CN1CC(C(=O)O)C1 [BAF312 (Siponimod)] | 1.61 | 1.05 | 1.31 | 0.66 | 0.538 | 1.25
COc1cc2c(cc1OC)[C@H]1C[C@@H](OC(=O)[C@@H](N)C(C)C)[C@H](CC(C)C)CN1CC2 [Valbenazine tosylate] | 0.826 | 0.503 | 1.01 | 0.778 | 0.752 | 1.05
Cc1cc(S(=O)(=O)O)c2c(C)ccc(C(C)C)cc1-2 [Sodium gualenate] | 1.2 | 0.401 | 0.867 | 1.3 | 1.18 | 1.13
OC(CNCC(O)C1CCc2cc(F)ccc2O1)C1CCc2cc(F)ccc2O1 (stereo not drawn) [Nebivolol] | 1.39 | 1.67 | 0.832 | 1.65 | 2.26 | 1.58
C[C@]1(c2nc3c(C(N)=O)cccc3[nH]2)CCCN1 [Veliparib (ABT-888)] | 1.29 | 1 | 0.896 | 1.35 | 0.938 | 1.16
NC(=O)[C@@H](CCC(F)(F)F)N(Cc1ccc(-c2ncon2)cc1F)S(=O)(=O)c1ccc(Cl)cc1 | 2.13 | 1.14 | 1.04 | 2.28 | 1.48 | 0.855
O=C(NC1CCN(CCCCC2(C(=O)NCC(F)(F)F)c3ccccc3-c3ccccc32)CC1)c1ccccc1-c1ccc(C(F)(F)F)cc1 [Lomitapide Mesylate] | 5.45 | 4.4 | 6.1 | 5.88 | 5.29 | 5.65
Cc1cccc(Nc2ccccc2C(=O)O)c1C [Mefenamic Acid] | 0.733 | 0.521 | 0.8 | 1.14 | 0.673 | 0.64
CC(C)OC(=O)[C@H](C)N[P@](=O)(OC[C@H]1O[C@@H](n2ccc(=O)[nH]c2=O)[C@](C)(F)[C@@H]1O)Oc1ccccc1 [Sofosbuvir (PSI-7977. GS-7977)] | 1.34 | 0.693 | 1.07 | 0.694 | 0.59 | 1.01
CCCC(=O)OCOC(=O)C1=C(C)NC(C)=C(C(=O)OC)C1c1cccc(Cl)c1Cl (stereo not drawn) [Clevidipine Butyrate] | 1.64 | 0.675 | 1.47 | 0.951 | 2.16 | 1.78
CC(=O)OC1CC2CCC1(C)C2(C)C (stereo not drawn) [Bornyl acetate] | 1.09 | 0.894 | 1.24 | 1.11 | 0.74 | 1.29
Cc1ccccc1-c1cc(N2CCN(C)CC2)ncc1N(C)C(=O)C(C)(C)c1cc(C(F)(F)F)cc(C(F)(F)F)c1 [Netupitant] | 1.35 | 0.761 | 0.595 | 0.999 | 1.23 | 1.4
COc1ccccc1OCC(O)CN1CCN(CC(=O)Nc2c(C)cccc2C)CC1 (stereo not drawn) [Ranolazine] | 1.2 | 0.699 | 0.507 | 0.669 | 1.08 | 1.09
COc1ccc(OC)c(C(O)CNC(=O)CN)c1 (stereo not drawn) [Midodrine] | 0.905 | 1.21 | 0.468 | 0.683 | 0.342 | 0.78
Cc1cc(-n2c(=O)[nH]c(=O)n(C)c2=O)ccc1Oc1ccc(SC(F)(F)F)cc1 [Toltrazuril] | 1.07 | 0.597 | 0.914 | 0.686 | 0.651 | 1.41
C#Cc1cccc(Nc2ncnc3cc(OCCOC)c(OCCO)cc23)c1 | 1.88 | 1.49 | 1.82 | 2.87 | 1.07 | 2.03
C[C@H](O)[C@H](O)[C@H]1CNc2[nH]c(N)nc(=O)c2N1 [Sapropterin Dihydrochloride] | 0.821 | 0.501 | 0.871 | 0.819 | 0.542 | 0.643
CC1=C[C@H](O)CC(C)(C)[C@H]1/C=C/C(C)=C/C=C/C(C)=C/C=C/C=C(C)/C=C/C=C(C)/C=C/C1=C(C)C[C@@H](O)CC1(C)C [lutein] | 0.901 | 0.452 | 1.78 | 0.947 | 1.18 | 1
CCCCCCCC(=O)N[C@H](CN1CCCC1)[C@H](O)c1ccc2c(c1)OCCO2 [Eliglustat] | 0.75 | 1.58 | 1.05 | 1.48 | 1.2 | 1.06
